HRas wt GTP bind: human HRas wildtype GTP binding, change in either direction; P01112; GST-Ras wt beads, Bodipy-FL-GTP binding, flow cytometry; actives lie on both sides; GTP binding activity, % at 10 µM; actives 0.14% (n = 190,000); AID 759;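 active = GTP binding activity at least 20% away from the 100% baseline, either lowered as inhibitor or raised as activator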;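 also: 0% = unlabeled GTP competition control and 100% = no-compound control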
Target sequence (P01112 whole entry, looked up): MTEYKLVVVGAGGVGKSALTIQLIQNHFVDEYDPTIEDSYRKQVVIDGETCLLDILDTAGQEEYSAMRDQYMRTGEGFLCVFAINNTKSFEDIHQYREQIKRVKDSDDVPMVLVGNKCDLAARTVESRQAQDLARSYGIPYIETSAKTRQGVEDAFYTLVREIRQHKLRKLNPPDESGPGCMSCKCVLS
Rac1 act GTP bind: alters GTP binding to activated mutant human Rac1; actives 0.11% (n = 190,000); GST-Rac1 activated beads, fluorescent GTP binding, flow cytometry; actives lie on both sides; 100% means binding = to untreated wells; P63000; percent activity (GTP binding), % at 10 µM;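 active = GTP binding at least 20 percentage points away from the 100% baseline, in either direction, so actives lie on both sides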
Rac1 wt GTP bind: modulators of human Rac1 wildtype GTP binding | P63000 | GST-Rac1 beads, fluorescent GTP binding, flow cytometry; actives lie on both sides; 0 = cold GTP competed, 100 = untreated | GTP binding activity (% of control), % at 10 µM | actives 0.27% (n = 190,000) | AID 757;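 active = GTP binding activity at least 20 points away from the 100% control level, either lower or higher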
Rab7 wt modul: alters GTP binding to wildtype dog Rab7; GST-Rab7 beads, fluorescent GTP binding, flow cytometry; actives lie on both sides; untreated = 100%, excess cold GTP = 0%; GTP binding activity (percent of control), % at 10 µM; AID 758; actives 0.055% (n = 190,000);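 active = fluorescent GTP binding to Rab7 beads changed by at least 20 points from the 100% baseline, either direction, mostly lower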;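 also: median green fluorescence of bound Bodipy-FL-GTP per Rab7 bead population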
Cdc42 wt: changes GTP binding to wildtype human Cdc42; percent activity (GTP binding), % at 10 µM; actives 0.2% (n = 190,000); P60953; GST-Cdc42 beads, Bodipy-GTP binding, flow cytometry; actives lie on both sides;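 active = percent activity GTP binding at least 20 points away from the 100% baseline, either down as inhibitor or up as activator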;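 also: median bead fluorescence of bound Bodipy-FL-GTP at 100 nM; 0% = excess unlabeled GTP control and 100% = no compound control; below 100% means less GTP binding so inhibitor and above means activator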
Target sequence (P60953 whole entry, looked up): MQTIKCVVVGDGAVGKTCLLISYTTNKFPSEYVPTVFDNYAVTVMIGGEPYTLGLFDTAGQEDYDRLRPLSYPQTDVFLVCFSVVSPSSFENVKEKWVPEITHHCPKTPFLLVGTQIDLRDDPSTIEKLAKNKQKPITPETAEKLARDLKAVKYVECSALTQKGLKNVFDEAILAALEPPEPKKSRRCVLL
Rab2 wt GTP: changes GTP binding to wildtype dog Rab2A, up or down. GTP binding activity, % at 10 µM. P61105. actives 0.19% (n = 190,000). GST-Rab2 wt beads, Bodipy-GTP binding, flow cytometry. AID 760;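 active = GTP binding activity at least 20 points away from 100%, either lowered or raised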;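 also: 0% = beads with excess unlabeled GTP and 100% = no-compound control corrected for plate trend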
An asterisk follows results filed as active; [ ] = dose if it differs, or a comment. Most compounds without a hit are left out; they make up all but 0.38% or so of the library.

SMILES	HRas wt GTP bind	Rac1 act GTP bind	Rac1 wt GTP bind	Rab7 wt modul	Cdc42 wt	Rab2 wt GTP
O=C(COC(=O)c1ccccc1S(=O)(=O)N1CCCCC1)NCC(F)(F)F	101.0	100.0	105.0	98.0	104.0	101.0
O=C(Nc1ccc2ncccc2c1)c1cc(Cl)ccc1Cl	94.0	92.0	93.0	93.0	95.0	95.0
CC1CCN(c2ncccc2C(=O)O)CC1	128.0*[activator]	129.0*[activator]	156.0*[activator]	125.0*[activator]	141.0*[activator]	130.0*[activator]
C/C(=C/C(=O)O)C(=O)Nc1cccc(C(F)(F)F)c1	98.0	93.0	101.0	103.0	96.0	99.0
O=C(O)CCN1C(=O)/C(=C\c2ccc(-c3nc4ccccc4s3)o2)SC1=S	74.0*	71.0*	67.0*	74.0*	69.0*	66.0*
COc1ccc(N/C=C/c2nc(SC)nnc2C)cc1	69.0*	81.0	64.0*	90.0	67.0*	66.0*
COc1ccc(/C=N/Nc2ncnc3sc(C)c(C)c23)cc1	96.0	95.0	96.0	97.0	93.0	96.0
COc1cc(/C=N/NC(=O)CCN2CCN(c3ccccc3)CC2)cc(OC)c1OC	86.0	90.0	79.0*	94.0	87.0	80.0
CCn1cc(C(=O)OCC(=O)c2cc(C)n(-c3ccc(OC(F)F)cc3)c2C)c(=O)c2ccc(C)nc21	85.0	78.0*	74.0*	92.0	79.0*	76.0*
CSc1nc(Cc2ccccc2)cc(=O)[nH]1	116.0	122.0*[activator]	127.0*[activator]	111.0	120.0*[activator]	120.0*[activator]
Cc1ccc(O)c(C(=O)c2cnn(C(=O)Cc3csc(C)n3)c2)c1	77.0*	91.0	93.0	79.0*	83.0	85.0
CCCC1CCC(=C(C#N)C(N)=O)CC1 (stereo unspecified)	102.0	99.0	108.0	104.0	104.0	101.0
COc1cc(/C=C2/SC(=S)NC2=O)ccc1OS(=O)(=O)c1ccc(C)cc1	97.0	98.0	96.0	96.0	98.0	96.0
Cc1ccccc1CNc1nnnn1C	99.0	99.0	99.0	98.0	104.0	99.0
Cn1nc(C(=O)NCCOc2ccccc2)c2ccccc2c1=O	102.0	93.0	100.0	102.0	99.0	101.0
OCCNc1ncnc2c1sc1nc(N3CCOCC3)c3c(c12)CCC3	91.0	94.0	94.0	91.0	91.0	86.0
O=C(O)c1ccc(/C=N/NC(=O)c2cc(-c3ccc4c5c(cccc35)CC4)n[nH]2)cc1	84.0	91.0	76.0*	92.0	78.0*	80.0
O=C(COC(=O)/C=C/c1cccs1)Nc1ccc2ccccc2c1	80.0	76.0*	74.0*	81.0	73.0*	76.0*
Cc1ccc(S(=O)(=O)/N=c2\ccc(Cl)cn2C(F)F)cc1	99.0	97.0	102.0	94.0	100.0	98.0
Cc1sc2nc3c4ccccc4c(NCc4ccco4)nn3c(=O)c2c1C	76.0*	85.0	83.0	87.0	75.0*	74.0*
O=C(O)c1ccccc1Sc1ncnc2sc3c(c12)CCC3	121.0*[activator]	123.0*[activator]	123.0*[activator]	107.0	129.0*[activator]	124.0*[activator]
O=C(N/N=C/c1ccc([N+](=O)[O-])o1)c1cn(-c2ccccc2)nc1-c1ccccc1	85.0	92.0	82.0	96.0	89.0	83.0
COc1cccc(/C=C/C(=O)Nc2ccccc2N2CCOCC2)c1	53.0*	50.0*	48.0*	23.0*	54.0*	51.0*
COc1ccc(-c2cc(-c3ccccc3)c(C#N)c(=S)[nH]2)cc1	82.0	80.0	85.0	95.0	79.0*	85.0
CC(=O)Nc1ccnc(-c2cccnc2)n1	96.0	95.0	96.0	99.0	93.0	95.0
SMILES	HRas wt GTP bind	Rac1 act GTP bind	Rac1 wt GTP bind	Rab7 wt modul	Cdc42 wt	Rab2 wt GTP
O=c1cc(-c2ccccc2)n(S(=O)(=O)c2ccccc2)o1	97.0	100.0	101.0	95.0	98.0	96.0
Cc1ccc2nc3ccc(N4CCCC4)nn3c(=O)c2c1	104.0	100.0	106.0	103.0	107.0	106.0
O=C(O)CCCN1C(=O)/C(=C\c2ccco2)SC1=S	96.0	93.0	95.0	100.0	94.0	97.0
O=C(O)CC(Cc1ccccc1)C(=O)NCC12CC3CC(CC(C3)C1)C2 (stereo unspecified)	95.0	93.0	92.0	96.0	94.0	95.0
CCCC(=O)Nc1nc(C)c(-c2csc(Nc3cc(OC)ccc3OC)n2)s1	99.0	98.0	101.0	97.0	100.0	99.0
COc1ccc(OC)c(S(=O)(=O)Nc2ccc(O)c(Sc3ncn[nH]3)c2)c1	39.0*	36.0*	31.0*	21.0*	36.0*	35.0*
Cc1cc2ccccn2c1C(=O)c1cc([N+](=O)[O-])cc([N+](=O)[O-])c1	45.0*	37.0*	32.0*	24.0*	42.0*	42.0*
O=C(O)c1c(-c2ccc(Cl)cc2)cn2ccccc12	92.0	88.0	92.0	91.0	91.0	93.0
O=C(NCc1cccs1)c1cccn2c(=O)c3sccc3nc12	66.0*	77.0*	55.0*	92.0	63.0*	63.0*
O=C(CCOc1ccccc1)Nc1nnc(-c2ccc3c(c2)OCCO3)o1	88.0	88.0	90.0	99.0	89.0	90.0
Cc1cc(C)nc(Nc2ncc(O)n2-c2ccc(Br)cc2)n1	100.0	96.0	101.0	100.0	100.0	99.0
CCCc1nc2c(=O)n(C)c(=O)nc-2n(C)n1	89.0	84.0	94.0	99.0	74.0*	89.0
Cc1ccc(-n2c(=O)cc(N3CCN(C(=O)c4ccco4)CC3)[nH]c2=O)cc1	106.0	105.0	121.0*[activator]	107.0	102.0	102.0
COC(=O)C(C)Oc1ccc(Oc2nc(Cl)ccc2Cl)cc1 (stereo unspecified)	93.0	89.0	94.0	104.0	90.0	95.0
Cc1ccc(-c2ccnc3nc(-n4cccc4)nn23)o1	94.0	96.0	97.0	94.0	100.0	97.0
CC(C)C(NCc1c(Cl)cccc1Cl)C(=O)O (stereo unspecified)	114.0	114.0	124.0*[activator]	112.0	118.0	115.0
Cc1cc(C)c2nc(NNC(=O)c3cc(=O)c4ccccc4o3)sc2c1	82.0	71.0*	80.0	96.0	77.0*	79.0*
COCCNc1nnnc2c1sc1nc(N3CCOCC3)c3c(c12)CCCC3	82.0	88.0	73.0*	95.0	81.0	83.0
Cc1cccc(Nc2nc(NCc3ccco3)c3ccccc3n2)c1	85.0	85.0	88.0	79.0*	84.0	72.0*
NC(=S)NNC(=O)[C@@H]1CCCC[C@@H]1C(=O)O	103.0	101.0	117.0	103.0	113.0	103.0

Screens as filed in PubChem.
